Results on 94 compounds are retold here after PubChem BioAssay AID588405 (Sanford-Burnham Center for Chemical Genomics, 2011).

The campaign covered roughly 360,000 compounds. About 6,200 (1.7%) were called active. This is one part of a sample in which actives are shown more often than they occur.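 Rule for the calls: active = inhibition of at least 50% at 20 µM; inactive = the rest.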

This assay is described as follows: Peg3 promoter-driven luciferase inhibitors, primary screen, cell-based, HeLa, luciferase luminescence (AID 588405). To be noted: HeLa PEG-Prom luciferase reporter, overnight, at 20 µM, hits give high values. On the technique in general: Reporter assays use an easily measured gene product as a stand-in for the process of interest.
By inhibition is commonly meant the change of the read-out against control, counted positive when it falls. As to `CC1(C(=O)Nc2cccc3c2CCCC3)CCN1C(=O)CCc1ccc(Cl)cc1Cl` (centres undefined), the inhibition was 36.2% (inactive).
Next, `O=C(Nc1ccc(F)cc1)C1CCN(C(=O)c2ccc([N+](=O)[O-])cc2)CC1`: 17.8% (inactive); `Cc1cccc(CN2CCN(C3CN(Cc4cn(Cc5ccccc5F)nn4)S(=O)(=O)C3)CC2)c1` (centres undefined): -6.63% (inactive).
The figure for `CC(=O)Nc1ccc(NC(=O)C(C)OC(=O)c2ccccc2C(=O)c2ccc(Cl)c([N+](=O)[O-])c2)cc1` (centres undefined) is 93.7% (active); for `CC(=O)OC[C@@H]1CN(Cc2ccccc2)C[C@H](n2cnc3c(NCc4ccco4)ncnc32)O1` it is 4.43% (inactive); for `CCCNC(=O)c1cc(C2CCCCN2S(=O)(=O)c2ccc(C#N)cc2)on1` (centres undefined) it is -6.28% (inactive).
Next, `COc1cccc2sc3cc(NCC[C@@H]4CCCN4C)ccc3c(=O)c12`: -254% (inactive); `COc1ccccc1N1CCN(/N=C\C(Br)=C\c2ccccc2)CC1`: -183% (inactive); `CC(C)(C)c1ccc(S(=O)(=O)NC(=O)C2(C)CCN2C(=O)CC2CC2)cc1` (centres undefined): -3.67% (inactive).
Regarding `CCCNC(=O)C1(C)CCN(Cc2csc(-c3ccc(Cl)cc3)n2)C1` (centres undefined), the inhibition was -23.7% (inactive).
On to `CCC(=O)c1ccc(OC(=O)/C=C/c2cc(OC)c(OC)c(OC)c2)cc1`, for which the inhibition is 3.36% (inactive).
The figure for `CCN1CCC(O)(/C=C/c2ccc(C)cc2)C(C(=O)/C=C/c2ccc(C)cc2)C1` (centres undefined) is 97.7% (active); for `CCc1ccc([C@@H]2CC(=O)[C@@H]3CN(S(=O)(=O)c4ccc(C)cc4)[C@H](c4ccc(Cl)cc4)C[C@@H]3N2S(=O)(=O)c2ccc(C)cc2)cc1` it is 15.4% (inactive).
Next, `CCOC(=O)c1c(C)oc2cc(Sc3ccccc3)c(O)c(O)c12`: -89% (inactive).
As to `O=C(NCc1ccncc1)C1CCN(C(=O)c2cccc(Cl)c2)CC1`, the inhibition was 0.12% (inactive).
The figure for `CC(=O)Nc1ccc(-c2csc(NC(=O)Nc3ccccc3)n2)cc1` is 102% (active).
The figure for `COc1ccc(CNC(=O)c2ccc(-c3cccnc3)c3ccoc23)cc1OC` is 10.8% (inactive); for `CC1(Cc2ccccc2C#N)C(=O)Nc2ccc(-c3ccc4[nH]ccc4c3)cc21` (centres undefined) it is 14.4% (inactive).
Next, `CC(=O)c1ccc(Nc2nc(C(N)c3ccccc3)cs2)cc1` (centres undefined): -58.5% (inactive).
Turning to `COc1ccc(CN2CCCCC2C)cc1OC` (centres undefined), the inhibition is 11.9% (inactive).
The figure for `CC(C)Oc1cc(F)ccc1-c1cc(C(=O)Nc2cccc(Cl)c2)[nH]n1` is -14.2% (inactive); for `Cc1ccc2cc(/C=N/Nc3ccc(C(=O)O)cc3)c(Cl)nc2c1` it is -255% (inactive).
The figure for `CC(C)Cc1ccc(-c2cc3nc(NCc4cccc(Cl)c4)ccn3n2)cc1` is -178% (inactive).
In the case of `CC1=CC(C)(C)NC(=S)N1NC(=O)c1ccccc1Cl`, the inhibition is -9.1% (inactive).
Consider `CCOC(=O)N(C)c1c(CC)nc2c(OCc3ccccc3C(=O)OC)cccn12`, for which the inhibition is 13.4% (inactive).
For the compound `Cc1ccc(C(=O)N/C(=C\c2ccco2)C(=O)NC2CCS(=O)(=O)C2)cc1` (centres undefined), the inhibition is 16.9% (inactive).
The figure for `Cc1ccccc1-c1n[nH]c(=S)n1/N=C/c1ccc(-c2ccccc2Br)o1` is 13.5% (inactive).
Next, `CSc1nnc(NC(=O)c2nc(S(=O)(=O)Cc3ccc(C)cc3)ncc2Cl)s1`: 103% (active); `C/C(=N\NC(=O)Cc1ccccc1[N+](=O)[O-])c1cccnc1`: 17.7% (inactive); `CCc1nc2c(OCc3cccc(OC)c3)cccn2c1N(C)C(=O)C(C)C`: 17.8% (inactive).
Next, `COc1cc(/C=C/c2ccc(/C=C/c3cc(OC)c(OC)c(OC)c3)cc2)cc(OC)c1OC`: 61.8% (active); `CCCS(=O)(=O)NC(=O)C1(C)CCCN(C(=O)c2cc(C)on2)C1` (centres undefined): 9.06% (inactive); `CC(=O)N1C[C@@H](CO)[C@@H](N(C)C(=O)c2ccco2)C[C@H]1c1ccccc1`: -9.39% (inactive).
Turning to `Cc1ccccc1NC(=S)N(CCCN1CCOCC1)Cc1cccs1`, the inhibition is -3.16% (inactive).
The figure for `Nc1ncnc2c1ncn2[C@@H]1O[C@H](C(=O)NCC(F)(F)F)[C@@H](O)[C@H]1O` is 4.09% (inactive); for `CC(C(=O)NC1CCS(=O)(=O)C1)N1C(=O)/C(=C/c2ccc(Cl)cc2)SC1=S` (centres undefined) it is -7.3% (inactive).
The figure for `O=C(c1ccc(F)cc1)c1c[nH]c(C(=O)NCc2cccnc2)c1` is 18% (inactive).
Next, `Cc1ccc2nc(-c3ccc(Br)cc3)cn2c1`: 55.6% (active).
Take `CC[C@H]1CN2CCc3cc(OC)c(OC)cc3[C@@H]2C[C@@H]1C[C@H]1NCCc2cc(OC)c(OC)cc21`: the inhibition was 95% (active).
In the case of `CC1(C(=O)O)CCN1C(=O)/C=C/c1ccccc1` (centres undefined), the inhibition was -2.65% (inactive).
The figure for `Cn1c(NCc2cccnc2)nc2cc(-c3ccc(F)cc3)sc2c1=O` is -200% (inactive); for `COc1cc(SC#N)ccc1N=Cc1c(C)[nH]n(-c2ccc(C)cc2)c1=O` it is 80.8% (active).
Next, `CCCOc1ccc(Cl)cc1Nc1nc(NCCO)nc(N2CCCC2)n1`: 9.9% (inactive); `CCc1ccc(CNC(=O)C2CCN(c3nnc(C)c4c(C)n(-c5ccc(C)cc5)nc34)CC2)cc1`: 99.3% (active).
The figure for `CC[C@@H]1Cc2cc(O)ccc2C2=C1c1ccc(O)cc1C[C@H]2CC` is 64.8% (active); for `CC1(C(=O)NS(=O)(=O)c2ccc(Cl)cc2)CCN1C(=O)CC1CCCC1` (centres undefined) it is 8.85% (inactive).
For the compound `O=C(NCC12CC3CC(C1)CC(CNC(=O)N1CCCC1)(C3)C2)N1CCCC1`, the inhibition was 18.2% (inactive).
The figure for `CCc1nc2c(OCCOc3ccccc3)cccn2c1N(C=O)Cc1ccc(OC)cc1` is 6.15% (inactive); for `CC(C)Cn1c(N)c(C(=O)COC(=O)CN2C(=O)C3CC=CCC3C2=O)c(=O)n(C)c1=O` (centres undefined) it is 21.8% (inactive); for `CCC(C)N(C(=O)CSc1nnnn1-c1ccccc1OC)C1CCS(=O)(=O)C1` (centres undefined) it is 6.27% (inactive).
The figure for `CCCNC(=O)C1(C)CCN(C(=O)c2cc(F)ccc2C)C1` (centres undefined) is -1.83% (inactive).
Consider `CC(=O)Nc1ccc(-c2cn3cccnc3n2)cc1`, for which the inhibition is -72.3% (inactive).
With `c1ccc2cc3c(NCCN4CCOCC4)ccnc3cc2c1`, the inhibition is 69.5% (active).
Next, `O=C(NCc1cccnc1)c1cc(C2CCCN(C(=O)C3CCCCC3)C2)on1` (centres undefined): 3.87% (inactive).
Consider `Cc1ccsc1C(=O)OCC(=O)Nc1cccc(F)c1`, for which the inhibition is -227% (inactive).
Next, `O=C(CCl)Nc1ccc(Sc2ccc(NC(=O)CCl)cc2)cc1`: 99.8% (active).
Next, `CCc1nc2c(OCCOc3ccccc3)cccn2c1N(C)C(=O)c1cccs1`: 30.3% (inactive).
Next, `O=C(Nc1cnn(Cc2ccc(Cl)cc2)c1)C1CCCC1`: -29.5% (inactive); `CC(C)CN1CCC1(C)C(=O)Nc1ccc(OC(F)F)cc1` (centres undefined): 3.35% (inactive).
Regarding `c1ccc2c(c1)CSc1sccc1C2=C1CCNCC1`, the inhibition is 33.5% (inactive).
Next, `CCOc1cc2[nH]c(=S)n(Cc3ccc(C(=O)N4CCN(C)CC4)cc3)c(=O)c2cc1OCC`: 105% (active); `CNc1cncc(-c2cccc(C(=O)N3CCOCC3)c2)n1`: 2.98% (inactive).
Next, `CCCC[C@@H]1CN=C(N)N1CCCC`: 6.54% (inactive); `O=S(=O)(Nc1cccc(-n2cnnn2)c1)c1cnc(Cl)c(Cl)c1`: 3.56% (inactive); `Cc1ccc(S(=O)Cc2ccc(C(=O)N3CCN(C4CCCCC4)CC3)o2)cc1` (centres undefined): 24.1% (inactive).
As to `CN(CC1CCCO1)S(=O)(=O)c1ccc(C(=O)Nc2ccc(F)cc2)cc1` (centres undefined), the inhibition was 21.5% (inactive).
Next, `Cc1ccc(NC(=O)O/N=C/c2cccc([N+](=O)[O-])c2)cc1`: -85.8% (inactive); `CC(C)CCN1CCN(Cc2cn[nH]c2C2CCCCC2)CC1CCO` (centres undefined): 8.83% (inactive).
The figure for `CN(C)C(=O)c1cccc(-c2cnc3sc(NCc4ccc5c(c4)OCO5)nn23)c1` is 50.3% (active); for `O=C(NCc1cccnc1)c1ccc2nc([C@@H]3O[C@H](CO)[C@H](O)[C@H](O)[C@H]3O)[nH]c2c1` it is 15.8% (inactive).
Regarding `O=C(CCn1c(=S)[nH]c2cc3c(cc2c1=O)OCO3)NCc1ccc(Cl)cc1`, the inhibition was 9.93% (inactive).
Next, `Cc1ccc(-c2cnc(C(O)c3cccc(C)c3C)[nH]2)cc1` (centres undefined): -14.4% (inactive); `Cc1cc(C)n2nc(C(=O)OC(C)C(=O)c3cc(C)c(C)cc3C)nc2n1` (centres undefined): -10.9% (inactive).
`Cc1nnc(N/N=C/c2ccccn2)[nH]c1=O`: the inhibition is 62% (active).
As to `N#Cc1cccc(NC(=O)COC(=O)c2ccccc2C(=O)c2ccc(Cl)c([N+](=O)[O-])c2)c1`, the inhibition is 108% (active).
Next, `CC1CC(=O)Nc2ccccc2N1S(=O)(=O)c1cccs1` (centres undefined): 10.5% (inactive); `CC1(Oc2ccc(Cl)cc2)CCN(Cc2csc3ccccc23)C1` (centres undefined): -17.9% (inactive).
The figure for `O=C(Cc1ncc(C(F)(F)F)cc1Cl)Nc1cccc(Br)c1` is 3.22% (inactive); for `CC(=O)Nc1cccc(Nc2ccc(C#N)cc2)c1` it is -24.3% (inactive).
Next, `O=C(NC(c1ccc(-c2ccccc2)cc1)c1cnccn1)C1CCN(CCOc2ccc(Cl)cc2Cl)CC1` (centres undefined): 37.4% (inactive); `CC(=O)Nc1ccc(Nc2c3ccccc3nc3ccccc23)cc1`: 106% (active).
For `COC(C[C@@H]1O[C@@H]1C(=O)[C@@H](C)OCc1ccccc1)OC`, the inhibition is 7.4% (inactive).
Next, `OCCc1ccc(NCCc2ccco2)cc1`: -123% (inactive); `O=[N+]([O-])/C(N=Nc1ccccc1)=N\Nc1ccccc1`: -2.71% (inactive); `O=C(/C=C/c1ccc(OCc2c(F)cccc2Cl)cc1)N1CCOCC1`: -42.8% (inactive).
In the case of `COc1cc(CCN=Cc2ccccc2O)c([N+](=O)[O-])cc1OC`, the inhibition was -5.6% (inactive).
As for `COCC(C)NC(=O)COc1nncc2ccccc12` (centres undefined), the inhibition is 0.55% (inactive).
The figure for `COc1ccc2c(c1OC)C(=O)OC2Nc1nc(-c2ccccc2)cs1` (centres undefined) is 104% (active); for `CCCC(O)(c1ccc(OC)cc1)C(CN(C)C)c1ccccc1` (centres undefined) it is 7.67% (inactive); for `CCC(=O)N1CCC(C)(C(=O)Nc2cc(OC)c(OC)c(OC)c2)C1` (centres undefined) it is -5.88% (inactive).
The figure for `COCc1cc(=O)n2[nH]c(C)c(-c3ccccc3)c2n1` is 2.19% (inactive); for `Cc1noc(C)c1COC(=O)Cn1c(C)nc2ccccc21` it is 8.44% (inactive).
The figure for `CC1(C(=O)NS(=O)(=O)c2ccc(C#N)cc2)CCN1C(=O)CC1CCCC1` (centres undefined) is 11.7% (inactive).
As for `CCCOc1ccc(C(=O)C(CCC(CNCC)C(=O)c2ccc(OCCC)cc2)CNCC)cc1` (centres undefined), the inhibition was 116% (active).
